Screening data (PubChem)
JMJD2A Tudor inh: inhibitors of human JMJD2A Tudor domain. AID 504339. Potency, µM (series often up to 114 µM), most hits filed as inhibitors. 390,000 compounds, 4.4% hits. AlphaScreen JMJD2A-Tudor / H3K4me3 peptide binding. O75164; also: nearly all actives have a fitted effect of over 50% in size
Target sequence (O75164 whole entry, looked up, the tested form may be a part): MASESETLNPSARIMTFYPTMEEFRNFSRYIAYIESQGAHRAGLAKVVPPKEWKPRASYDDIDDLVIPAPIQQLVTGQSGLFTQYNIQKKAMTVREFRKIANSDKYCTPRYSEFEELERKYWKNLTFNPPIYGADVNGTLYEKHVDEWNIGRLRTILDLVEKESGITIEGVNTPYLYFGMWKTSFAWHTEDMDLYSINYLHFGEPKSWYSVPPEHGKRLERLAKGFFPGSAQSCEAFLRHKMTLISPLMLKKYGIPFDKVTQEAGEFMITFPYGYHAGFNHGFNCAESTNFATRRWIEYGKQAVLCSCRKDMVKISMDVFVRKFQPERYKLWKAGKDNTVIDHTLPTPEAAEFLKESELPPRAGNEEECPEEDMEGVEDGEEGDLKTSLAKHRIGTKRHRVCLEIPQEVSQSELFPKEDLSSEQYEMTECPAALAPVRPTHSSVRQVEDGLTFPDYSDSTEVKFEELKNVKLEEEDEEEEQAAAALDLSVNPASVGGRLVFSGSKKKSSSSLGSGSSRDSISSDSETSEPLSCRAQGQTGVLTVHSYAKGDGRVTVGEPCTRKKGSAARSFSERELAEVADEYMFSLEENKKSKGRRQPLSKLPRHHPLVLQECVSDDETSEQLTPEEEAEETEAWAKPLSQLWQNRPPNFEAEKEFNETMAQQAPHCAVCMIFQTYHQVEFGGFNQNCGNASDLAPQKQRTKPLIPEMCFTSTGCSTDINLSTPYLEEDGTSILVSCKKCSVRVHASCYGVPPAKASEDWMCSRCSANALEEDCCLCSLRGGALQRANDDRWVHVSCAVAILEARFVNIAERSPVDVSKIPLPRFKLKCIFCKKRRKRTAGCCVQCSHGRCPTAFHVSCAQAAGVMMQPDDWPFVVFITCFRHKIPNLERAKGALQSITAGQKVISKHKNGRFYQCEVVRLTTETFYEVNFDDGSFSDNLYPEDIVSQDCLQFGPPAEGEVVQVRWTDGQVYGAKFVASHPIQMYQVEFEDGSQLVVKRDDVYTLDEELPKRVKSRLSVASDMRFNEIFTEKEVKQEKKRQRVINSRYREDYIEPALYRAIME
G9a block: inhibitors of human histone lysine methyltransferase G9a. G9a H3K9 monomethylation, AlphaScreen, 2 h. Potency, µM (doses to about 102 µM), usual class: inhibitors. 350,000 compounds, 8.8% hits; also: nearly all actives have a fitted effect of over 75% in size
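AlphaScreen detection with an anti-monomethyl H3K9 antibody quantified product after a 2 h room-temperature reaction containing 500 nM biotinylated H3K9 peptide, 20 µM SAM and 20 nM enzyme, which had been preincubated 15 min with compound.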
BAZ2B block: BAZ2B (human) inhibition | 360,000 compounds, 4.4% hits | AlphaScreen BAZ2B-H3K14Ac peptide displacement | AID 504333 | Potency, µM (top dose mostly 114 µM), actives largely listed as inhibitors | Q9UIF8; also: nearly all actives have a fitted effect of over 60% in size
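Complex of BAZ2B and biotin-H3K14Ac (50 nM apiece) forms over 30 min at RT, then faces library compounds up to 110 uM for another 30 min; AlphaScreen beads added, 20 min dark incubation, luminescence read.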
Sfp inh: blocks B. subtilis Sfp PPTase activity; Q9F4F7; Biochemical Sfp PPTase activity, qHTS; Potency, µM, usual class: inhibitors; 310,000 compounds, 3.5% hits;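 also: the enzyme is Sfp with the accession as filed and its product quenches rhodamine fluorescence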
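With Hepes-Na pH 7.6 buffer containing 10 mM MgCl2, Sfp (15 nM) modified BHQ-2-YbbR (12.5 uM) using rhodamine-CoA (5 uM). Two reads 30 minutes apart at 525/598 nm yielded each well's rate.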
HP1b chromo inh: inhibitors of HP1-beta chromodomain binding to methylated histone tails; AlphaScreen HP1-beta / biotin-H3K9me3 peptide binding; Potency, µM (titrated, usually from 114 µM), hits mostly inhibitors; 390,000 compounds, 0.56% hits; AID 540317; also: nearly all actives have a fitted effect of over 70% in size
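AlphaScreen: HP1-beta (50 nM) preformed 30 min with biotin-H3(1-18)K9me3 peptide (50 nM) in PBS pH 7.4, 0.01% Tween-20. Compound added for 30 min at RT, then streptavidin donor/nickel chelate acceptor beads (10 ug/mL) for 30 min.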
Each line names hits and unclear results; the compound was inactive in the other large screens; ! = a repeat was not active. The list is not random: actives were taken first. Their share in the collection is about 12%. Calls follow the shape of the dose curve; as a rule, active = well fitted curve in the direction sought with a large enough effect; inconclusive = small, poorly fitted or top-dose-only effect, or another doubt; inactive = no such curve, though single readings can be large; an effect the other way counts as inactive or inconclusive.

Cc1ccc(C)c(OCCCC(=O)N2CCOCC2)c1	JMJD2A Tudor inh inconclusive, G9a block 45µM
CS(=O)(=O)c1nc(S(=O)(=O)c2ccc(Cl)cc2)c(N2CCCCCC2)s1	none
CC(C)N(CCCNC(=O)C1CCN(C(=O)c2cc3sccc3n2C)CC1)Cc1ccccc1	none (no result: G9a block)
COc1ccc(NC(=O)COC(=O)c2cc(=O)c3ccccc3o2)cc1OC	G9a block inconclusive (no result: Sfp inh)
O=C1C(Nc2ccc(O)cc2)=C/C(=N/S(=O)(=O)c2cccs2)c2ccccc21	JMJD2A Tudor inh 20µM, G9a block 11µM, BAZ2B block 7.9µM, HP1b chromo inh inconclusive
O=C(O)Cc1sc(-c2ccc(Cl)cc2)nc1-c1ccccc1	JMJD2A Tudor inh 25µM, HP1b chromo inh inconclusive
Cc1ccc(-c2c(C)cc3oc(=O)cc(-c4ccccc4)c3c2C)cc1	none (no result: BAZ2B block)
CCC1CCC(C(=O)NNC(=O)c2cc(-c3ccco3)[nH]n2)CC1 (configuration not stated)	G9a block 14µM, BAZ2B block inconclusive, Sfp inh 45µM
CC1=CC(=O)C(C(C)C)=CC1=NC(=O)c1ccc(C)cc1	JMJD2A Tudor inh 50µM, G9a block 8.9µM, BAZ2B block 40µM, Sfp inh 10µM, HP1b chromo inh 22µM
CCCn1c(/C=C/c2ccco2)nc2ccccc21	G9a block 8.9µM, Sfp inh 35µM
COCCNC(=O)CSc1ccccc1C(=O)NC1CCSc2ccccc21 (configuration not stated)	G9a block 35.5µM
Cc1cc2cc(CNC(=S)Nc3ccc(OC(F)F)cc3)ccc2[nH]1	JMJD2A Tudor inh inconclusive, BAZ2B block 44.7µM
O=C(CN1CCOCC1)Nc1nc2ccc(F)cc2s1	none
COc1cc(Cl)c(C)cc1NC(=O)c1cc2c(=O)oc3ccccc3c2s1	none (no result: Sfp inh)
CC(NC(=O)/C(C#N)=C/c1ccc([N+](=O)[O-])o1)c1ccccc1 (configuration not stated)	JMJD2A Tudor inh inconclusive, G9a block 44.7µM, BAZ2B block inconclusive
CCCCCCOc1cccc(N)c1	G9a block inconclusive
Cc1cc(NC(=O)COc2ccccc2C)ccc1NC(=O)c1ccco1	none
COc1ccccc1CNS(=O)(=O)c1ccc2c(c1)CC(=O)N2C	none
COc1cc2ncc(C(=O)c3ccc(C)cc3)c(N3CCCCC3)c2cc1OC	JMJD2A Tudor inh 56µM, G9a block 8.9µM, BAZ2B block inconclusive (no result: Sfp inh)
Cc1cc(=O)oc(C)c1C(=O)NC1CCCCCCC1	none
CCOC(=O)C1CCCN(Cc2c(C(=O)N3CCOCC3)nc3ccccn23)C1 (configuration not stated)	none (no result: G9a block)
CC(C)CCn1c(=O)c2ccccc2n2c(=S)[nH]nc12	JMJD2A Tudor inh 3.55µM, G9a block 1.41µM, BAZ2B block 44.7µM, Sfp inh 56.2µM, HP1b chromo inh 70.8µM
CCOc1ccc(OCC)c(NC(=O)CN2CCN(c3cccc(C)c3)CC2)c1	JMJD2A Tudor inh 7.94µM, G9a block 3.55µM, BAZ2B block 39.8µM, Sfp inh 25.1µM, HP1b chromo inh 25.1µM
O=C(NCCOc1ccccc1)C1=CC=CN2CCS(=O)(=O)N=C12	none (no result: G9a block, BAZ2B block, Sfp inh)
CC(/C=C\c1cccnc1)=C/C(=O)O	JMJD2A Tudor inh 56µM!, BAZ2B block 50µM!
O=C(Nc1nc(-c2ccccc2)cs1)c1ccco1	G9a block inconclusive
Cc1ccc(C2=NS(=O)(=O)N(C)C(C(=O)Nc3ccc4c(c3)OCO4)=C2)cc1	JMJD2A Tudor inh inconclusive, G9a block 79.4µM, BAZ2B block inconclusive
CNC[C@H](Cc1ccccc1)NC[C@@H](Cc1cccc2ccccc12)NCCc1ccc(C)cc1	JMJD2A Tudor inh inconclusive, G9a block inconclusive, BAZ2B block inconclusive, Sfp inh 50µM
COc1cc(C(C)=O)ccc1OCC(O)CN(CCO)Cc1ccccc1 (configuration not stated)	none (no result: BAZ2B block)
CC(C)NC(=O)CCCN1C(=O)CCn2nc(-c3cccn3C)cc21	none (no result: Sfp inh)
COCCn1nnnc1C(c1ccccc1)N1CCN(C(=O)c2ccco2)CC1 (configuration not stated)	JMJD2A Tudor inh inconclusive, G9a block inconclusive, BAZ2B block inconclusive
Cc1ccc(S(=O)(=O)Nc2nsc(N)n2)cc1	G9a block 31.6µM, Sfp inh 35.5µM
Cc1nc2cc(-c3cccs3)nn2c(NCC(C)(C)CN(C)C)c1C	G9a block 50µM
COc1ccc(S(=O)(=O)N2CCN(Cc3cc(=O)n4ccccc4n3)CC2)cc1	none (no result: Sfp inh)
Cc1nnc(N/N=C/c2ccc(O)c([N+](=O)[O-])c2)[nH]c1=O	JMJD2A Tudor inh 3.2µM, Sfp inh inconclusive
Cc1[nH]ccc(=O)c1Oc1ncc(C(F)(F)F)cc1Cl	G9a block 56µM
O=c1cc(Nc2ccc3c(c2)OCCO3)[nH]c(=O)n1-c1ccc(Br)cc1	none
Cc1ccccc1CCNC(=O)c1ccc(Cn2c(=O)c3cccn3c3cccnc32)cc1	none (no result: Sfp inh)
O=C(CCCc1ccccc1)Nc1ccc(S(=O)(=O)N2CCOCC2)cc1	none (no result: G9a block)
O=C(N/N=C\c1c(O)ccc2ccccc12)c1ccc(O)cc1	JMJD2A Tudor inh inconclusive (no result: G9a block)
COc1ccc(N2CCN(C(=O)COC(=O)c3ccc(C)o3)CC2)cc1	G9a block 50µM (no result: Sfp inh)
COC(=O)c1cnc(N)s1	none (no result: G9a block, BAZ2B block, Sfp inh)
CC1(C)Cc2c(sc(N)c2C#N)C(C)(C)N1	Sfp inh 18µM (no result: G9a block)
Cc1cc(C)c2ccc(C)[n+]([O-])c2c1O	G9a block 13µM, BAZ2B block inconclusive
C#CCOCCOCCOCCNc1nc(N2CCN(C(=O)[C@H](CCCCN)n3cc([C@@H](N)CO)nn3)CC2)nc(N2CCN(C(=O)[C@H](Cc3cc4ccccc4[nH]3)n3cc([C@@H](N)Cc4ccc(O)cc4)nn3)CC2)n1	BAZ2B block 32µM (no result: JMJD2A Tudor inh, HP1b chromo inh)
CC(=O)c1ccc(-c2ccc(C(=O)N3CCCc4ccccc43)o2)cc1	JMJD2A Tudor inh inconclusive, G9a block 45µM, BAZ2B block inconclusive
Cc1cc2c(c(=O)n1Cc1cccnc1)C(c1cccs1)C(C#N)=C(N)O2 (configuration not stated)	BAZ2B block inconclusive, Sfp inh 79µM
CC(C)CNc1nc(N)c([N+](=O)[O-])c(N2CCCCCC2)n1	JMJD2A Tudor inh inconclusive, G9a block inconclusive
c1csc(-c2nc(N3CCN(Cc4ccc5c(c4)OCCO5)CC3)c3ccccc3n2)c1	JMJD2A Tudor inh inconclusive (no result: G9a block, BAZ2B block, Sfp inh)
Cc1cc(/C=C2\NC(=O)NC2=O)c(C)n1-c1cccnc1	G9a block inconclusive, BAZ2B block inconclusive
COc1ccc(C=C(c2nc3ccccc3s2)c2nc3ccccc3s2)cc1O	JMJD2A Tudor inh inconclusive, G9a block inconclusive, BAZ2B block inconclusive, HP1b chromo inh inconclusive
Cc1ccc(C=NNC(=O)c2cc(-c3cccnc3)nc3ccccc23)o1	none (no result: G9a block, BAZ2B block, Sfp inh)
CC1(C)CC(=O)C(Sc2ccccc2)=C(O)C1	G9a block 44.7µM
C[N+]1(CCC(=O)c2ccccc2)CCCCC1	JMJD2A Tudor inh inconclusive, G9a block 2µM, HP1b chromo inh inconclusive
COc1ccc(C(=O)NCc2n[nH]c(=S)n2-c2ccccc2)cc1OC	JMJD2A Tudor inh 6.31µM, G9a block inconclusive, Sfp inh 56.2µM
COc1ccccc1CNC(=O)C(=O)NCC(c1ccc2c(c1)OCO2)N1CCOCC1 (configuration not stated)	none (no result: Sfp inh)
